{"source": "PubChem BioAssay AID1578", "about": "(Sanford-Burnham Center for Chemical Genomics, 2009)", "note": "About 3,000 (1%) of roughly 290,000 compounds were called active. This is one part of a sample in which actives are shown more often than they occur. No stated cut-off is given here; in the data, active means inhibition mostly above about 36% (no sharp cut-off); inactive means mostly below about 34%."}
{"assay": "inhibition of NOD1-driven NF-kB reporter – cell-based, luminescence, uHTS, primary screen (AID 1578);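 further: HEK-293T reporter cells stimulated with the NOD1 agonist gamma-tri-DAP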", "conditions": "NOD1-driven NF-kB luciferase reporter cells, at 4 µM, hits give high values"}
{"smiles": "COc1c(C(=O)NC(=S)Nc2nnn(C)n2)cc2ccccc2c1Br", "inhibition": "29.6% (inactive)"}
{"smiles": "O=C(NCC1COc2ccccc2O1)C1CCCN(S(=O)(=O)c2cccc3cccnc23)C1", "note": "(stereo unspecified)", "inhibition": "22.5% (inactive)"}
{"smiles": "Cc1cc(C(=O)COC(=O)c2ccccc2O)c(C)n1Cc1cccs1", "inhibition": "99.2% (active)"}
{"smiles": "O=C1NCCc2c1[nH]c1c(Cl)ccc(Cl)c21", "inhibition": "79.2% (active)"}
{"smiles": "COc1ccc(NC(=S)NC(NC(C)=O)C(Cl)(Cl)Cl)c([N+](=O)[O-])c1", "note": "(stereo unspecified)", "inhibition": "-5.3% (inactive)"}
{"smiles": "O=c1cc(N2CCN(c3ccccc3)CC2)[nH]c(=O)n1-c1ccccc1", "inhibition": "-19.3% (inactive)"}
{"smiles": "O=C(CN1CCCCC1)N1c2ccccc2CCc2ccccc21", "inhibition": "7.5% (inactive)"}
{"smiles": "Cc1ccc(S(=O)(=O)c2nc(-c3ccccc3F)oc2N2CC(C)OC(C)C2)cc1", "note": "(stereo unspecified)", "inhibition": "-20% (inactive)"}
{"smiles": "COc1ccc2[nH]c3c(N4CCN(Cc5ccc6c(c5)OCO6)CC4)ncnc3c2c1", "inhibition": "23.1% (inactive)"}
{"smiles": "Oc1ccccc1N=Cc1c(O)ccc2oc3c(c12)CCCC3", "inhibition": "-2.1% (inactive)"}
{"smiles": "O=C1CCCN1CCCNC(=S)Nc1ccc(Cl)cc1Cl", "inhibition": "-41.9% (inactive)"}
{"smiles": "CCCC(=O)c1ccc2c(c1)OCCO2", "inhibition": "1.3% (inactive)"}
{"smiles": "CC(=O)Nc1ccc(NC(C)=C(C#N)C#N)cc1", "inhibition": "-12.5% (inactive)"}
{"smiles": "CN(NS(=O)(=O)c1ccc(Cl)cc1)c1nc(C(F)(F)F)nc2ccccc12", "inhibition": "26% (inactive)"}
{"smiles": "COc1ccc(-n2nnnc2SCC(=O)Nc2nc3c(s2)CCCC3)cc1", "inhibition": "43.4% (inactive)"}
{"smiles": "CCOC(=O)CSc1ccc(-c2nc3cc(C)c(C)cc3[nH]2)cn1", "inhibition": "-40.2% (inactive)"}
{"smiles": "CCOC(=O)c1ccccc1NC(=O)c1cn(-c2ccc(OC)cc2)c(=O)c2ccccc12", "inhibition": "73.4% (active)"}
{"smiles": "O=C(CSc1nnc(-c2ccccc2)n1-c1ccccc1)c1cccs1", "inhibition": "-1.9% (inactive)"}
{"smiles": "CN1CCC(OC(=O)Cc2ccc(Cl)cc2)CC1", "inhibition": "-12.1% (inactive)"}
{"smiles": "COCCN(Cc1cc2cc3c(cc2nc1Cl)OCO3)C(C)=O", "inhibition": "6.5% (inactive)"}
{"smiles": "CCOC(=O)N/N=C/c1cn(CCCOc2ccccc2)c2ccccc12", "inhibition": "79.6% (active)"}
{"smiles": "Nc1[nH]n2c(=O)cc(-c3ccccc3)nc2c1N=Nc1ccc(S(N)(=O)=O)cc1", "inhibition": "-26% (inactive)"}
{"smiles": "CCCCCCN1Cc2ccccc2C1", "inhibition": "5.4% (inactive)"}
{"smiles": "COc1ccc(C(=O)N(Cc2ccco2)Cc2cccs2)c(O)c1", "inhibition": "29.1% (inactive)"}
{"smiles": "CCOc1ccc(NC(=S)Nc2ccc(F)cc2)cc1", "inhibition": "2.3% (inactive)"}
{"smiles": "CCCCC(=O)OCC(=O)c1ccc(OCC)cc1", "inhibition": "31.2% (active)"}
{"smiles": "Cc1ccc(S(=O)(=O)N/N=C/c2c[nH]c3ccccc23)cc1", "inhibition": "62.4% (active)"}
{"smiles": "Cc1cc(/C=N/N2CCN(C)CC2)c(C)n1-c1ccc(Cl)cc1", "inhibition": "-8.4% (inactive)"}
{"smiles": "CN(C)S(=O)(=O)Oc1ccc(C(=O)Nc2cccc(Cl)c2)cc1", "inhibition": "-35.9% (inactive)"}
{"smiles": "Cc1ccc(C)n1-n1c(C)nc2sc(-c3ccccc3)cc2c1=O", "inhibition": "-14.6% (inactive)"}
{"smiles": "Cc1ccc(OCc2nnc(SCC(N)=O)n2N)cc1", "inhibition": "-1.8% (inactive)"}
{"smiles": "COc1cccc(C2CC(c3cccs3)=NN2S(C)(=O)=O)c1OC", "note": "(stereo unspecified)", "inhibition": "-30.3% (inactive)"}
{"smiles": "O=S(=O)(NC1CCCCC1)c1cccc(-c2nnc(-c3ccccc3)o2)c1", "inhibition": "8.5% (inactive)"}
{"smiles": "c1ccc(-n2ncc3c(N4CCCCC4)ncnc32)cc1", "inhibition": "61.4% (active)"}
{"smiles": "Cc1ccc(-c2ccc(/C=N/n3cnnc3)o2)cc1Cl", "inhibition": "-11.3% (inactive)"}
{"smiles": "O=S(=O)(Nc1nc2ccccc2nc1Nc1ccc2c(c1)OCO2)c1ccccc1", "inhibition": "57.6% (inactive)"}
{"smiles": "CCOc1ccc(-c2nnc3n2N=C(c2ccc(OC)cc2)CS3)cc1", "inhibition": "4.9% (inactive)"}
{"smiles": "CCOC(=O)CSc1cccc2cccnc12", "inhibition": "85.4% (active)"}
{"smiles": "CCN(CC(=O)NCc1ccc(F)cc1)CC(=O)NC1CCCC1", "inhibition": "-35.5% (inactive)"}
{"smiles": "CCOC(=O)C1=C(N)Oc2cc(O)ccc2C1c1ccc(C)cc1", "note": "(stereo unspecified)", "inhibition": "-17.2% (inactive)"}
{"smiles": "CCOC1(OCC)N=C(N)C2(C#N)C(c3ccc(NC(C)=O)cc3)C12C#N", "note": "(stereo unspecified)", "inhibition": "-12.4% (inactive)"}
{"smiles": "Cc1ccc(-c2csc(Nc3ccc(C(=O)O)cc3)[n+]2Cc2ccccc2)cc1", "inhibition": "17.8% (inactive)"}
{"smiles": "c1ccc2c(c1)OCC(CNc1ncnc3sccc13)O2", "note": "(stereo unspecified)", "inhibition": "57.1% (inactive)"}
{"smiles": "COc1ccc(C(=O)N2CCCC(C(=O)N3CCN(c4ccccc4)CC3)C2)cc1", "note": "(stereo unspecified)", "inhibition": "2.5% (inactive)"}
{"smiles": "CN(C)S(=O)(=O)c1ccc(-c2csc(N/N=C/c3ccc(O)cc3)n2)cc1", "inhibition": "12.3% (inactive)"}
{"smiles": "COc1ccc(NC(=O)CSc2nn3c(=O)c(C)nnc3s2)cc1", "inhibition": "-19.6% (inactive)"}
{"smiles": "CC1=C(C(=O)N2CCOCC2)C(c2ccc(-c3ccccc3)cc2)NC(=S)N1", "note": "(stereo unspecified)", "inhibition": "-25.1% (inactive)"}
{"smiles": "Fc1ccc(-c2ccnn2-c2ccccc2)cc1", "inhibition": "-18.4% (inactive)"}
{"smiles": "Cc1cc(C)c(C#N)c(SCC(=O)c2ccc(Cl)cc2Cl)n1", "inhibition": "68.6% (active)"}
{"smiles": "O=C(O)Cc1ccc(NC(=S)NCc2ccco2)cc1", "inhibition": "-27.1% (inactive)"}
{"smiles": "Cc1oc2c(c1C(=O)O)C(=O)c1ccccc1C2=O", "inhibition": "-30.8% (inactive)"}
{"smiles": "CCC(=O)Nc1nc2ccccc2n1Cc1ccc(C)cc1", "inhibition": "31.5% (inactive)"}
{"smiles": "O=C(CCC(=O)N1CCSc2ccccc21)NCc1cccc(Br)c1", "inhibition": "-27.1% (inactive)"}
{"smiles": "O=[N+]([O-])c1ccc(Cl)c(/C=N/n2c(COc3ccccc3)n[nH]c2=S)c1", "inhibition": "-22% (inactive)"}
{"smiles": "O=C(Nc1ccccc1)C1COc2ccccc2O1", "note": "(stereo unspecified)", "inhibition": "-21.9% (inactive)"}
{"smiles": "O=CNCCc1nc2ccccc2n1CCc1ccccc1", "inhibition": "15% (inactive)"}
{"smiles": "Nc1c(CO)nnn1-c1ccccc1", "inhibition": "68.7% (active)"}
{"smiles": "COc1cccc(-c2ccc(NC(=O)C3CCCN(CCCn4cccn4)C3)cc2)c1", "note": "(stereo unspecified)", "inhibition": "-32.8% (inactive)"}
{"smiles": "COc1ccc(Oc2nc3c(c(=O)n(C)c(=O)n3C)n2C)cc1", "inhibition": "18.3% (inactive)"}
{"smiles": "Cc1cccc(C(=O)Nc2ccc(C(=O)Nc3ccc(O)cc3)cc2)c1", "inhibition": "-22.1% (inactive)"}
{"smiles": "Cc1ccccc1Cn1nc(C)c(NC(=O)/C=C/c2cnn(C)c2C)c1C", "inhibition": "-19.1% (inactive)"}
{"smiles": "CCC(CC)c1nnc(NC(=O)c2ccc(N3CCCC3=O)cc2)s1", "inhibition": "-14.4% (inactive)"}
{"smiles": "N=C1C(c2nc3ccccc3s2)=C(O)CN1NC(=O)c1ccc([N+](=O)[O-])cc1", "inhibition": "102% (active)"}
{"smiles": "CCc1cc(/C(Cc2ccccn2)=N\\Nc2ccccc2)c(O)cc1O", "inhibition": "-20.2% (inactive)"}
{"smiles": "CCOc1ccccc1NC(=O)c1sc2ncn(CC(=O)N3CCOCC3)c(=O)c2c1C", "inhibition": "1.5% (inactive)"}
{"smiles": "Cc1c(C(=O)N2CCN(c3ccccn3)CC2)sc2ncnc(N3CCOCC3)c12", "inhibition": "-12.5% (inactive)"}
{"smiles": "CCC(=O)c1cccc2c1N=CC1=C(CC(C)(C)CC1=O)N2", "inhibition": "-20.6% (inactive)"}
{"smiles": "Cc1cccc(C)c1NC(=O)C(C)N1CCCC1", "note": "(stereo unspecified)", "inhibition": "5.2% (inactive)"}
{"smiles": "CNC(=S)N(CCc1c(C)[nH]c2ccc(C)cc12)Cc1cccnc1", "inhibition": "-9% (inactive)"}
{"smiles": "CC(C)NC(=S)N1CCN(Cc2ccc3c(c2)OCO3)CC1", "inhibition": "-10.8% (inactive)"}
{"smiles": "O=C1c2ccccc2N2C(=O)c3ccccc3[C@H]2N1c1ccccc1", "inhibition": "-14.4% (inactive)"}
{"smiles": "COc1ccc(C(CCN(Cc2ccc(OC)c(OC)c2)C(C)=O)C(C)C)cc1", "note": "(stereo unspecified)", "inhibition": "-0.7% (inactive)"}
{"smiles": "COc1ccc(CCNC(=O)CCC(=O)N2CCOc3ccc(C)cc32)cc1OC", "inhibition": "10.2% (inactive)"}
{"smiles": "CNc1ccccc1C(=O)OCC(C)=O", "inhibition": "-41.6% (inactive)"}
{"smiles": "NNC(=O)CSc1cccc2cccnc12", "inhibition": "-24.8% (inactive)"}
{"smiles": "CCOC(=O)c1cc2c(ccn2C)n1CC(=O)N1C(C)CCCC1C", "note": "(stereo unspecified)", "inhibition": "5.8% (inactive)"}
{"smiles": "CCn1c(C)nc2cc(C(=O)n3cc(C(=O)c4cc(F)ccc4O)cn3)ccc21", "inhibition": "23.8% (inactive)"}
{"smiles": "CCOc1ccc2cc(/C=C/C(=O)c3ccco3)c(Cl)nc2c1", "inhibition": "1.7% (inactive)"}
{"smiles": "O=C(c1ccc2ccccc2c1)N1CCCCC1", "inhibition": "14.9% (inactive)"}
{"smiles": "O=c1cnc2ccccc2n1Cc1ccc(Br)cc1", "inhibition": "-18.3% (inactive)"}
{"smiles": "O=[N+]([O-])c1cccc(-c2ccc(/C=N/Nc3nc(N4CCCCC4)nc(N4CCCCC4)n3)o2)c1", "inhibition": "34.4% (active)"}
{"smiles": "Cc1ccc(N2CC(C(=O)NC3CC3)CC2=O)cc1", "note": "(stereo unspecified)", "inhibition": "17.9% (inactive)"}
{"smiles": "COc1ccc(-c2csc(N3CCN(c4cc(C)nc5ccccc45)CC3)n2)cc1OC", "inhibition": "54.5% (active)"}
{"smiles": "COc1ccc(C)cc1N(C(=O)c1ccc(C#N)cc1)C1=NC(C)(C)CS1", "inhibition": "-8.3% (inactive)"}
{"smiles": "COc1cc(/C=N/O)cc(Br)c1OS(=O)(=O)c1ccc(C)cc1", "inhibition": "78% (active)"}
{"smiles": "CCOC(=O)CNC(=O)C1Cc2ccccc2CN1S(=O)(=O)c1cccs1", "note": "(stereo unspecified)", "inhibition": "-33% (inactive)"}
{"smiles": "COc1cc(/C=N/Nc2ccccn2)ccc1O", "inhibition": "7.2% (inactive)"}
{"smiles": "COc1ccc2[nH]cc(C(=O)CN3CCN(C/C=C/c4ccccc4)CC3)c2c1", "inhibition": "-1.2% (inactive)"}
{"smiles": "COc1ccc(C2NC(=O)NC3=C2C(=O)CCC3)cc1", "note": "(stereo unspecified)", "inhibition": "-30.7% (inactive)"}
{"smiles": "Nc1nonc1C(=O)N/N=C/c1ccc(-c2cccc([N+](=O)[O-])c2)o1", "inhibition": "5.4% (inactive)"}
{"smiles": "Oc1c(C(Nc2ccccn2)c2cccnc2)cc(Cl)c2cccnc12", "note": "(stereo unspecified)", "inhibition": "15.5% (inactive)"}
{"smiles": "COc1cccc2sc(Nc3nnc(-c4ccc(F)cc4)o3)nc12", "inhibition": "-29.8% (inactive)"}
{"smiles": "Oc1ccc(Br)cc1C=Nc1ccc2c3c(cccc13)CC2", "inhibition": "101% (active)"}
{"smiles": "C=CCc1c(OC(C)=O)c2ccccc2n(C)c1=O", "inhibition": "-38% (inactive)"}
{"smiles": "Cc1cccc(N2CCN(C(=O)NC3CCCCC3)CC2)c1C", "inhibition": "-19.6% (inactive)"}
{"smiles": "S=C(NC1CCCC1)NC1CCCC1", "inhibition": "2.9% (inactive)"}
